According to PubChem BioAssay AID1117319 (Southern Research Institute, 2015):
Among all 260,000 compounds or so, about 1,500 (0.58%) were called active. Roughly 5% stayed inconclusive and do not appear here.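 The calls were made as follows: active = inhibition above a set limit at one or more doses, reproduced on every date tested; inconclusive = results disagree between test dates, or hit never tested in dose response; inactive = the rest.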 Not all results are given here. Measured potencies and affinities stand elsewhere.

Target: Virion infectivity factor (Human immunodeficiency virus type 1 group M subtype B (isolate BH10)) + Virion infectivity factor (Human immunodeficiency virus type 1 group M subtype B (isolate BRU/LAI)) + Virion infectivity factor (Human immunodeficiency virus type 1 group M subtype B (isolate PCV12)) + Virion infectivity factor (Human immunodeficiency virus type 1 group M subtype B (isolate HXB2)) + DNA dC->dU-editing enzyme APOBEC-3G (Homo sapiens) (UniProt P69720+P69721+P69722+P69723+Q9HC16)
Test: inhibitors of Vif binding to APOBEC3G peptide, primary screen, biochemical, TR-FRET, GST-Vif 1-94, biotin-A3G peptide, dose response retest (AID 1117319);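 also: Vif residues 1-94 fused to GST binding biotinylated APOBEC3G peptide 110-148; 0% = full assay without inhibitor and 100% = GST in place of GST-Vif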
Settings: hits give high values

inhibition, inactive:
COc1ccc(CCNC(=O)COC(=O)/C=C/c2cccs2)cc1 8.83%
C=C(C)C1Cc2c(C)nn(-c3ccccn3)c2C1 (stereo not given) -1.81%
Cc1nn(-c2ccccn2)c2c1-c1nc(N)ncc1CC2 5.31%
Nc1nc(SCC(=O)c2c(N)n(Cc3ccccc3)c(=O)[nH]c2=O)n[nH]1 -2.67%
CCCC(=O)NC(Nc1c(C)n(C)n(-c2ccccc2)c1=O)C(Cl)(Cl)Cl (stereo not given) -6.76%
COc1ccc(CNS(=O)(=O)c2c(C)[nH]c(C)c2C(=O)N2CCCCC2)cc1 -4.48%
CCOC(=O)Cc1cc(=O)n2[nH]c(-c3ccccc3)cc2n1 3.98%
CCOC(=O)Cc1cc(=O)n2[nH]c(C(C)(C)C)cc2n1 2.01%
O=C1CCCC(O)=C1N=Nc1ccc2ncsc2c1 1.8%
O=C1CCCC(O)=C1N=Nc1ccc(Cl)c(Cl)c1 -7.94%
CC(=O)N1CCc2cc(N=NC3=C(O)CCCC3=O)ccc21 11.2%
O=Cc1cc(N=Nc2cccc(C(=O)O)c2)ccc1O 8.26%
Cc1nc2ccc(N=NC3=C(O)CCCC3=O)cc2s1 19.7%
O=C(O)c1cccc(N=NN2CCOCC2)c1 0.39%
O=C1CCCC(O)=C1N=Nc1cccc(S(=O)(=O)N2CCOCC2)c1 -9.52%
CC1(C)CC(=O)C(N=Nc2ccc(S(=O)(=O)N3CCOCC3)cc2)=C(O)C1 4.95%
Cc1cc(C)c2c(N)c(C(=O)N3CCc4ccccc4C3)sc2n1 2.97%
O=C(CSc1ccccc1C(=O)O)NC12CC3CC(CC(C3)C1)C2 -8.39%
COC(=O)C1=C(C)OC(N)=C(C#N)C1c1ccsc1 (stereo not given) -0.64%
Cc1ccc(/C=C/C(=O)Nc2ccc(S(N)(=O)=O)cc2)o1 5.06%
O=C(/C=C/c1ccc(F)cc1)Nc1cccc(S(=O)(=O)N2CCOCC2)c1 -3.16%
Cc1ccc(/C=C/C(=O)Nc2ccncc2)o1 26.1%
Cc1ccc(/C=C/C(=O)Nc2nnc(C)s2)o1 30.1%
COc1ccc(NC(=O)/C=C/c2ccc(C)o2)cc1S(=O)(=O)N1CCOCC1 22.6%
Cc1cnc(NC(=O)/C=C/c2ccc(Br)o2)s1 20.7%
Cc1cc(-c2nnc(CCC(=O)N3CCN(Cc4cccc(F)c4)CC3)o2)c(C)o1 -7.15%
COc1ccc(OC)c(CN2CCN(C(=O)c3cccs3)CC2)c1 1.09%
COc1ccc(Oc2nc(-c3cccnc3)nc3ccccc23)cc1 -18.5%
CCC(OC(=O)c1nsc(Cl)c1Cl)C(=O)NC(C)(C)CC (stereo not given) -6.48%
CC(NC(=O)c1cccc(S(=O)(=O)N2CCN(Cc3ccccc3)CC2)c1)c1ccc(Cl)cc1 (stereo not given) 3.65%
CCOC(=O)c1cn2nc(Oc3ccc(NC(C)=O)cc3)ccc2n1 -0.1%
CC(NC(=O)c1ccc2nc(Cc3cccc(Cl)c3)oc2c1)c1ccncn1 (stereo not given) 0.5%
CN(C)C(=O)CCc1ccc2c3c([nH]c2c1)[C@]1(CCC2CCCC2)[C@@H](C(=O)N2CCOCC2)C[C@H](CC(=O)NCCC2=CCCCC2)C(=O)N1CC3 4.07%
CCOc1ncccc1C(=O)OCC(=O)NC1CCCCCC1 -6.35%
Cc1cc(S(=O)(=O)Nc2ncnc3sccc23)ccc1F 1.05%
CCOC(=O)C(C)/C(C)=N/NC(=O)CCC(=O)Nc1cc(C)ccc1C (stereo not given) 3.1%
CCOC(=O)c1nc(C)n(-c2ccc(Cl)cc2Cl)n1 23.2%
CCOC(=O)c1nn(-c2ccccc2C)c(=O)c(C#N)c1C 12.1%
O=C(Oc1c(-c2ccccc2)oc2ccccc2c1=O)c1ccccc1 -7.08%
N#Cc1c(-c2ccc(Cl)cc2)c2c([nH]c1=S)CCCC2 -9.58%
Cc1ccc(-c2c(C(=O)Nc3ccccc3C)c(C)[nH]c(=S)c2C#N)o1 17.8%
COc1ccc(-c2c3c([nH]c(=S)c2C#N)CCC3)cc1 -9.25%
N#Cc1c(-c2cccnc2)c2c([nH]c1=S)CCCC2 28.4%
COc1ccc(OC)c(-c2c3c([nH]c(=S)c2C#N)CCCC3)c1 -14.3%
Cc1ccccc1NC(=O)c1c(C)[nH]c(=S)c(C#N)c1-c1ccc(Cl)cc1 -0.84%
CC(=O)OC1CC[C@@]2(C)C(CCC3C2CC(=O)[C@@]2(C)C3CC3CC(C)=CC(=O)C32)C1 (stereo not given in full) -1.09%
CC(Oc1ccccc1F)C(=O)NNC(=O)CCS(=O)(=O)c1ccccc1Cl (stereo not given) 3.79%
CC1CC(C)(C)NC(=S)N1CCC(=O)N1CCc2ccccc2C1 (stereo not given) -8.29%
CC1(C)C(=O)NCCN1C(=O)CCC(=O)O -4.36%
Cc1ccc(CNC(=O)C2CC3Cn4c(nc5cc6ccccc6cc54)C3N2C)o1 (stereo not given) 5.41%
O=C(CSc1ccc(-c2nc3ccccc3[nH]2)cn1)Nc1ccc(S(=O)(=O)N2CCCC2)cc1 -5.26%
O=C(CSc1nnc(NC(=O)c2cccc(Cl)c2)s1)NCC1CCCO1 (stereo not given) 3.82%
CCOc1cc(N2CCOCC2)c(OCC)cc1NC(=O)COc1ccc2ccc(=O)oc2c1 -0.33%
COc1ccccc1C(c1nnnn1Cc1ccco1)N1CCN(c2cccc(C)c2C)CC1 (stereo not given) 25.8%
O=C(c1cc(COc2ccc3ncccc3c2)on1)N1CCC[C@H]1CO 1.67%
COC(=O)C1CCCCN1C(=O)c1cc(COc2cccc3cccnc23)on1 (stereo not given) 4.07%
COc1cccc(CNC(=O)CCCN2C(=O)C(c3ccccc3)Oc3cccnc32)c1OC (stereo not given) -2.88%
CCOC(=O)C1=C(C)N(C2CCCCC2)C(=O)C1 -5.38%
COC(=O)\C(C(C)=O)=C(/C=C/C=C/N(C)C)N(C)C 27.9%
COC(=O)/C(C(C)=O)=C(/C=C/C=C/N(C)C)N(C)C 16.1%
